The values below come from PubChem BioAssay AID1650 (Southern Research Specialized Biocontainment Screening …, 2009).

Entries with a potency or affinity are not part of this list. Calls of active or inactive are those of the source. The rule behind the calls is not given here.

The assay in a line: host cell cytotoxicity of antiviral hits, dose response, cytotoxicity control for West Nile virus antiviral project, secondary assay (AID 1650). Particulars: Mammalian host cell viability, cytotoxicity counter-screen; series mostly up to 10 µM.
`O=C(Oc1ccccc1)c1ccc(-n2cnnn2)cc1`: the compound was called inactive.

For the compound `CCOC(=O)C(=Cc1ccc(F)cc1)C(=O)OCC`, the compound was classed as inactive.

As to `O=C(NC1CCCC1)C(c1ccncc1)N(Cc1ccccc1)C(=O)c1ccc(-c2ccccc2)[nH]1` (stereo not given), the result was inactive.

With `Cc1ccc(-c2nc3ccccc3n3nnnc23)cc1`, the compound was called inactive.

On to `O=C(CSc1nc2ccccc2c(=O)n1-c1ccc(F)cc1)Nc1ccc2c(c1)CCC2`, for which the compound was classed as inactive.

On to `CCN(CC)CCNC(=O)C1CCN(S(=O)(=O)c2c(C)noc2/C=C/c2ccccc2F)CC1`, for which the outcome was inactive.

In the case of `CCN(CC)CCCN1CC(O)=C(c2nc3ccccc3s2)C1=N`, the call was inactive.

Regarding `Cc1cc2nc(Sc3c([N+](=O)[O-])nc(C)n3Cc3ccccc3)[nH]c2cc1C`, the outcome was inactive.

Take `CCOc1ccc(/C=C/c2nc(C#N)c(NCCCN(C)C)o2)cc1`: the call was inactive.

As to `Cc1c(Cc2ccccc2)c(NCCN(C)C)n2c(nc3ccccc32)c1C#N`, the outcome was inactive.

For the compound `CCN1CCN(c2ccc(S(=O)(=O)N3CCCCC3)cc2NC(=O)Cc2c(Cl)cccc2Cl)CC1`, the compound was called inactive.

Turning to `CN1CCN(CCCN2c3ccccc3Sc3ccc(C(F)(F)F)cc32)CC1`, the outcome was inactive.

As for `CCN1CCN(CCNC(=O)c2ccc(/C=C3\Sc4ccccc4N(Cc4ccccc4F)C3=O)cc2)CC1`, the outcome was inactive.

In the case of `CN(C)CCNC=C(C(=O)Nc1ccc(Cl)cc1Cl)C(=O)Nc1ccc(Cl)cc1Cl`, the call was inactive.

`N=C1C(c2nc(-c3ccc(Cl)cc3)cs2)=C(O)CN1CCCN1CCOCC1`: the compound was called inactive.

With `CCOC(=O)c1sc(NC(=O)Nc2ccccc2)cc1C`, the compound was called inactive.

For the compound `CCN1CCN(CCCNC(=O)c2ccc3c(Cl)c4c(nc3c2)CCCC4)CC1`, the outcome was inactive.

As for `CCN(CC)CCCNC(=O)c1cc(-c2ccccc2)c(N2CCCCC2)s1`, the compound was classed as inactive.

Turning to `Cc1ccc2cc(C#N)c(N3CCCN(C(=S)NCCCN(C)C)CC3)nc2c1`, the result was inactive.

Take `CCOc1cc(/C=N/N=C(\N)c2nonc2N)cc(Br)c1OCc1cccc2ccccc12`: the compound was called inactive.

In the case of `COc1cc(CNC(C)(C)C)cc(Br)c1OCc1cccs1`, the outcome was inactive.

For `CCCCN(CC)CCCNC(=S)Nc1ccc2nc(N3CCN(CC)CC3)cc(C)c2c1`, the outcome was inactive.

As to `CCOC(=O)c1c(CSCc2ccccc2)oc2ccc(O)c(CN(C)C)c12`, the call was inactive.

As to `COc1cc(NC(=O)c2cc([N+](=O)[O-])ccc2Br)ccc1NC(=O)c1ccco1`, the call was inactive.

As for `CN(C)CCNS(=O)(=O)c1ccc(N2CCN(c3ccc(F)cc3)CC2)c([N+](=O)[O-])c1`, the compound was called inactive.
